Results filed as inconclusive are left out. Values without a mark were called inactive. Active and inactive are the calls of the source. Unless noted, the call rests on the fitted dose curve; in most records, active means well fitted curve in the direction sought with a large enough effect in the repeat runs; inconclusive means weak or mixed curves; inactive means no such curve, though single readings can be large; an effect the other way counts as inactive or inconclusive.

In assay [1] the target is Retinoic acid receptor RXR-alpha (Homo sapiens) (UniProt P19793). As to the kind of experiment: qHTS assay to identify small molecule agonists of the RXR signaling pathway (AID 1159527; calls by dose curve; further: nearly all actives have a fitted effect of over 35% in size). The procedure, abridged: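 Beta-lactamase reporter assay, agonist format. Engineered HEK 293T line, charcoal-stripped FBS at 2%, overnight (16 hr) exposure, fluorescence at 460 and 530 nm after 405 nm excitation.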
Retinoic acid receptor RXR-alpha (Homo sapiens), sequence (P19793 whole entry, looked up): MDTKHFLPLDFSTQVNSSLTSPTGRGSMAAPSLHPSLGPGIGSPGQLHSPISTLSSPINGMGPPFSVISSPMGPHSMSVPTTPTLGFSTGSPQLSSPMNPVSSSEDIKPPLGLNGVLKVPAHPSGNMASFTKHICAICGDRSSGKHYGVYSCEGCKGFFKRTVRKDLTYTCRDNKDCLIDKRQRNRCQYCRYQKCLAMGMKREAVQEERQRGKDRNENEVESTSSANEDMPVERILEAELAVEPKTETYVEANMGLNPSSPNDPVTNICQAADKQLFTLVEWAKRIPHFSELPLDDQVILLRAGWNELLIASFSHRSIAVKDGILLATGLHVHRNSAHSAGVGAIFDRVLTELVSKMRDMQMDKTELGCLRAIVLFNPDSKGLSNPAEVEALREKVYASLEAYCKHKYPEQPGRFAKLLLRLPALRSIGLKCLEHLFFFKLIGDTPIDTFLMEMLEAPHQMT
For orientation: In qHTS, concentration-response curves come from the screen itself.

The nature of assay [2]: qHTS assay to identify small molecule agonists of the RXR signaling pathway - cell viability counter screen (AID 1159529).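 Further: HEK 293T cells carrying an RXR-alpha UAS beta-lactamase reporter; nearly all actives have a fitted effect of over 50% in size.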 The procedure, abridged:
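Same-well viability check after the LiveBLAzer FRET read: CellTiter-Glo added, luminescence measured after 30 min at room temperature. Reporter HEK 293T cells had been treated with compounds for 16 hr following a 5 hr preincubation.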

A short description of assay [3]: qHTS assay to identify small molecule antagonists of the retinoid acid receptor (RAR) signaling pathway - cell viability counter screen (AID 1159551). Further: nearly all actives have a fitted effect of over 35% in size. The procedure, abridged:
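ATP-based viability, C3RL4 cells, 6 h at 37 C with 1 uM final retinol co-added after compound; luminescence read 30 min post CellTiter-Glo, RT.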

The nature of assay [4]: qHTS assay to identify small molecule antagonists of the retinoic acid receptor (RAR) signaling pathway (AID 1159552; further: nearly all actives have a fitted effect of over 50% in size). The procedure, abridged:
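Readout: luciferase luminescence, 30 min post-reagent at RT. Setup: C3RL4 RARE reporter cells, compounds plus retinol 1 uM final, 6 hr incubation at 37 C and 5% CO2.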

The nature of assay [5]: qHTS assay to identify small molecule agonists of the retinoic acid receptor (RAR) signaling pathway (AID 1159553). Conditions: C3RL4 RARE luciferase reporter, agonist, 6 h; activation: at 73.3 µM (top of the series). Put shortly: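 Quantitative high-throughput format: the Tox21 10K library was tested on C3RL4 RARE-luciferase cells for 6 hr at 37 C and 5% CO2, with luminescence measured after a 30 min room-temperature reagent step.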

Assay [6] is described as follows: qHTS assay to identify small molecule antagonists of the estrogen related receptor (ERR) signaling pathway from Tox21 library - cell viability counter screen (AID 1224834). Further: nearly all actives have a fitted effect of over 30% in size. The procedure, abridged:
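Compounds in DMSO were pinned onto ERR cells that had been incubated for 6 h, and the plates were held at 37 C for 17.5 h. CellTiter-Fluor reagent was then added and fluorescence was measured after 30 min.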

Assay [7] concerns the target Luciferin 4-monooxygenase (Photinus pyralis) (UniProt P08659). Description: qHTS assay to identify small molecule inhibitors of firefly luciferase (AID 1224835). Further: nearly all actives have a fitted effect of over 25% in size. The procedure, abridged: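 Biochemical qHTS: compounds run as interplate titrations against purified firefly enzyme, with D-luciferin and ATP each at its KM concentration. Light output recorded by CCD imaging.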

Assay [8] in a line: qHTS assay to identify small molecule agonists of the constitutive androstane receptor (CAR) signaling pathway - cell viability counter screen (AID 1224836). Further: nearly all actives have a fitted effect of over 45% in size. The procedure, abridged: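 Compound titrations (15 concentrations) went onto HepG2-CYP2B6-hCAR cells 4 h after seeding, alongside PK11195 at a final 0.75 uM; a 23 h, 37 C/5% CO2 incubation preceded CellTiter-Fluor viability measurement.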

A short description of assay [9]: qHTS assay to identify small molecule antagonists of the constitutive androstane receptor (CAR) signaling pathway - cell viability counter screen (AID 1224837). Further: nearly all actives have a fitted effect of over 45% in size. The procedure, abridged:
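Cells are seeded, rested 4 hr at 37 C/5% CO2, dosed with compound (15-point series) and 50 nM CITCO, incubated a further 23 hr, and then CellTiter-Fluor reagent is added before fluorescence is read. The line is HepG2 with stable hCAR and CYP2B6-2.2kb.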

A short description of assay [10]: qHTS assay to identify small molecule antagonists of the estrogen related receptor signaling pathway with the pleiotropic PPARgamma coactivator (PGC) from Tox21 10K library - cell viability counter screen (AID 1224840; active means well fitted cell-killing curve with a large enough effect in the repeat runs, not every such curve was filed as active; further: nearly all actives have a fitted effect of over 40% in size). The procedure, abridged:
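Cell viability is measured by CellTiter-Fluor fluorescence in PGC/ERR cells that receive compounds after a 6-hour attachment period and are then incubated 17.5 hours at 37 C.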

Assay [11] is described as follows: qHTS assay to identify small molecule antagonists of the estrogen related receptor signaling pathway with the pleiotropic PPARgamma coactivator (PGC) from Tox21 10K library (AID 1224841; call rule not given here; further: actives are mostly falling curves and most rising ones were filed inactive; nearly all actives have a fitted effect of over 50% in size). Put shortly: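 Cells stably carrying the PGC/ERR reporter, seeded at 2,000 per well, received pin-transferred compounds 6 h post-plating. Exposure lasted 18 h at 37 C. Signal: One-Glo luminescence.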

A short description of assay [12]: qHTS assay to identify small molecule agonists of the estrogen related receptor signaling pathway with the pleiotropic PPARgamma coactivator (PGC) from Tox21 10K library (AID 1224842). Further: nearly all actives have a fitted effect of over 15% in size. The procedure, abridged:
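PGC/ERR reporter cell line, 2,000 cells per well, incubated 6 h at 37 C before 23 nL compound in DMSO was added. After 18 h at 37 C, One-Glo luminescence read following 30 min at room temperature.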

For assay [13], the target named is Thyrotropin receptor (Homo sapiens) (UniProt P16473). As to the kind of experiment: qHTS assay to identify small molecule agonists of the thyroid stimulating hormone receptor (TSHR) signaling pathway (AID 1224843; calls by dose curve; further: nearly all actives have a fitted effect of over 45% in size). Put shortly:
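HEK293/TSHR, 800 cells/well; cpd 30 min RT; add cAMP-d2 + anti-cAMP-cryptate, 1 h RT; fluorescence read on plate reader. 15-pt titration, n=3.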

Assay [14] can be described thus: qHTS assay to identify small molecule agonists of the hypoxia (HIF-1) signaling pathway - cell viability counter screen (AID 1224844; calls by dose curve; further: nearly all actives have a fitted effect of over 50% in size). Put shortly: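 Viability counter screen: HRE-bla ME-180 cells plated 5 hrs before compound addition, treated 17 hrs at 37C and 5% CO2, then CellTiter-Glo added after the FRET reporter read; luminescence after 30 min.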
Assay [15] in a line: qHTS assay to identify small molecule agonists of H2AX (AID 1224845; active means well fitted activation curve with a large enough effect in the signal ratio in the repeat runs, not every such curve was filed as active; the % refers to the signal ratio). Put shortly: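 Wild-type CHO-K1 cells, plated overnight, exposed 3hr at 37C to 15 concentrations (0.76% DMSO final). Lysed, then HTRF anti-pH2AX (S139) cryptate and anti-H2AX-d2 antibodies, 24 hr room temperature; 665/620 nm emission read.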
Assay [16] can be described thus: qHTS assay to identify small molecule agonists of the hypoxia (HIF-1) signaling pathway (AID 1224846; active means well fitted activation curve with a large enough effect in the signal ratio in the repeat runs, not every such curve was filed as active; the % refers to the signal ratio). The procedure, abridged: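 Agonist mode reporter screen. ME-180 cells stably expressing bla under HRE control received test compounds in DMSO for 17 hrs (37C, 5% CO2), and beta-lactamase activity was then detected with the CCF4-AM FRET substrate.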
A short description of assay [17]: qHTS assay to identify small molecule agonists of H2AX - cell viability counter screen (AID 1224847; calls by dose curve; further: top concentration of the series differs between compounds; nearly all actives have a fitted effect of over 30% in size). The procedure, abridged: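 Read-out: CellTiter-Glo luminescence, 30 min RT. Cells: wild-type CHO-K1, 1000/well, 10% FBS, plated overnight at 37C. Treatment: 15 concentrations, 3 hr, 37C, 0.76% DMSO.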
Assay [18] in a line: qHTS assay to identify small molecule antagonists of the estrogen related receptor (ERR) signaling pathway from Tox21 library (AID 1224848). Further: nearly all actives have a fitted effect of over 50% in size. The procedure, abridged:
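Compounds dissolved in DMSO are pin-transferred onto ERR reporter cells (2,000 per well) that have settled for 6 h at 37 C. Plates then incubate 18 h at 37 C before ONE-Glo luciferase reagent and a luminescence read 30 min later.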

Assay [19] deals with Nuclear receptor subfamily 1 group I member 3 (Homo sapiens) (UniProt Q14994). As to the kind of experiment: qHTS assay to identify small molecule antagonists of the constitutive androstane receptor (CAR) signaling pathway (AID 1224838).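 Further: HepG2 cells stably expressing hCAR with CYP2B6 luciferase reporter stimulated by CITCO; nearly all actives have a fitted effect of over 40% in size.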 The procedure, abridged: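 Luminescence from a CYP2B6-2.2kb promoter reporter in hCAR-expressing HepG2 cells reflects CAR signaling. Cells received compounds at 15 concentrations and 50 nM CITCO (final), then incubated 24 h at 37 C/5% CO2.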
Nuclear receptor subfamily 1 group I member 3 (Homo sapiens), sequence (Q14994 whole entry, looked up): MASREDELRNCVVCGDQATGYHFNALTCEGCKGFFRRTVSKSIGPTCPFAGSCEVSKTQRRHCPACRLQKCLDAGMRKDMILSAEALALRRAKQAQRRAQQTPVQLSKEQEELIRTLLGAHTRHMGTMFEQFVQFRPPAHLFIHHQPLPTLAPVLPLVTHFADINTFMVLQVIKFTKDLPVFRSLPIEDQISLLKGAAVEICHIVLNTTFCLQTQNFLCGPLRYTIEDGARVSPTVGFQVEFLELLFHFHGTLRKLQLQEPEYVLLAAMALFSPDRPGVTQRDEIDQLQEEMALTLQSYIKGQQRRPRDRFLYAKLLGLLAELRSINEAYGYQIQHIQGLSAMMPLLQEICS

The target is the same in assay [20]. As to the kind of experiment: qHTS assay to identify small molecule agonists of the constitutive androstane receptor (CAR) signaling pathway (AID 1224839).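 Further: HepG2 cells stably carrying human CAR and a CYP2B6 luciferase reporter; nearly all actives have a fitted effect of over 15% in size.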 Put shortly:
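In this screen, CAR-driven CYP2B6 promoter activity is measured by luminescence in HepG2-CYP2B6-hCAR cells after 24 h with test compounds and 0.75 uM PK11195 (final concentration).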
On the % scale 0 is the no-effect control and ±100 the full control effect.

Luciferin 4-monooxygenase (Photinus pyralis), sequence (P08659 whole entry, looked up): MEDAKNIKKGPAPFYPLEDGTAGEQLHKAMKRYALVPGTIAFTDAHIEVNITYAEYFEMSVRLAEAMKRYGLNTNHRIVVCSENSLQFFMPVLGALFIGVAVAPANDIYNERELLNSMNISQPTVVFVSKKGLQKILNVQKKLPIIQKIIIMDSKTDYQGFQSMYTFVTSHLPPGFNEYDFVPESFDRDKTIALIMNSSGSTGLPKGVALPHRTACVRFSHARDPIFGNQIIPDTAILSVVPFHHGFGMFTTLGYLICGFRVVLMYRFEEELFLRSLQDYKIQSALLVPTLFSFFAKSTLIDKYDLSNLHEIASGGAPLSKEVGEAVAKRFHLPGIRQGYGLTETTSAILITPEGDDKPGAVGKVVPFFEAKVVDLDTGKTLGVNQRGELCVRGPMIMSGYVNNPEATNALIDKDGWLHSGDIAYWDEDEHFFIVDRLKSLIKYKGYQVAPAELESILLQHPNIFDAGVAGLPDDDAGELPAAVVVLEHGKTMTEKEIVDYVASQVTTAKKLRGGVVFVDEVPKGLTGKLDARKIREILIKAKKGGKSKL
Thyrotropin receptor (Homo sapiens), sequence (P16473 whole entry, looked up): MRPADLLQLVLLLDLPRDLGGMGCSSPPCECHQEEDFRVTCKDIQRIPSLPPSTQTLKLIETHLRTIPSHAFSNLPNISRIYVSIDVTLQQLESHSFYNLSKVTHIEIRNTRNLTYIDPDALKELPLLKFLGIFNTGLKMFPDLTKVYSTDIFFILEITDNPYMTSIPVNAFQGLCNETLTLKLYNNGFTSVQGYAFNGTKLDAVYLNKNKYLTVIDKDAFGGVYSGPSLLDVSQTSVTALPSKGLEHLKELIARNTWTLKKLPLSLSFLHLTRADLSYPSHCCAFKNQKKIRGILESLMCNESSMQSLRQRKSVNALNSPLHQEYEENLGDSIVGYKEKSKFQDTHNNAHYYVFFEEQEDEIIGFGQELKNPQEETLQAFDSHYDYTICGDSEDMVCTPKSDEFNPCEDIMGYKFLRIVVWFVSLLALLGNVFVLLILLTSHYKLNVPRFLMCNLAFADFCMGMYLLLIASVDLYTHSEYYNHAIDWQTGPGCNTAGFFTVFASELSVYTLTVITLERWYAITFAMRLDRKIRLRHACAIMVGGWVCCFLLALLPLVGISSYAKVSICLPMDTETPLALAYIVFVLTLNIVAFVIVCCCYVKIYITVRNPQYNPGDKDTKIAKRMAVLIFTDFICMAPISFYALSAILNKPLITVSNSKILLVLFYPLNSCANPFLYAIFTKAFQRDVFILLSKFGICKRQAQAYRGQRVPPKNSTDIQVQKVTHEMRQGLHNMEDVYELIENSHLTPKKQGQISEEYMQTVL

Regarding `FC(F)(F)c1ccc(Cl)cc1Cl`, the Potency result in assay [1], in [4], in [6], in assay [7], in assay [9] and in assay [11] was “inactive” throughout. Moreover, the Potency entry in [17] and in assay [18] was “inactive” each time. Also, the call in [2], in assay [3], in assay [8], in assay [10], in [12] and in assay [13] was inactive. Also, the compound was called inactive in assay [14], in assay [15] and in assay [16]. Further, in [5], the activation was 0.481% (active).
Turning to `COc1cc2c3cc1Oc1cc(ccc1O)C[C@@H]1c4c(cc(OC)c(O)c4Oc4ccc(cc4)C[C@@H]3N(C)CC2)CC[N+]1(C)C`, the Potency entry in assay [1], in assay [4], in assay [5], in assay [6], in [7] and in [9] was “inactive” in each case. Besides, the Potency result in assay [17] is “inactive”. Besides, the result in [2], in assay [3], in assay [8], in [10], in [13] and in assay [14] was inactive. The compound was called inactive in [15] and in assay [16].
With `CC(Cl)COP(=O)(OCC(C)Cl)OCC(C)Cl` (stereo not drawn), the Potency entry in [1], in assay [4], in assay [5], in [6], in assay [7] and in [9] was “inactive” throughout. Besides, the Potency result in [19], in [11], in assay [17] and in [18] was “inactive” throughout. Besides, the compound was called inactive in assay [2], in assay [3], in assay [8], in assay [10], in [12] and in assay [13]. The result in [14], in assay [15] and in assay [16] was inactive.
With `C=CCCCCCCCCCCC`, the activation in assay [1] is 6.32% [at 6.98 µM]; in assay [5], 0.0107% [at 8.36 µM]; in [13], -0.0254% [at 8.39 µM]; in assay [16], -0.397% [at 7.01 µM]. In addition, the activity change, negative = cytotoxicity in [2] was 0.762% [at 6.97 µM]; in assay [3], 5.5% [at 8.39 µM]; in assay [9] it was 6.96% [at 8.39 µM]; in assay [14] it was 2.72% [at 6.97 µM]; in assay [17] it was 3.67% [at 14 µM]. Moreover, the activity, negative = inhibition in [4] was 18.9% [at 8.39 µM]. In addition, the viability change, negative = cytotoxic is 0.22% [at 8.39 µM] in [6], -0.862% [at 8.39 µM] in assay [8] and 1.26% [at 8.39 µM] in [10]. Moreover, the activity change, negative = inhibition in assay [7] is 6.44% [at 10.5 µM]. Also, in [15], the activation (H2AX phosphorylation) is -0.58% [at 14 µM].
For `CCCCCC1CCCC(=O)O1` (stereo not drawn), the Potency entry in [1], in assay [4], in assay [5], in [6], in assay [7] and in assay [9] was “inactive” throughout. Besides, the Potency result in assay [20], in assay [11], in assay [17] and in [18] was “inactive” each time. Besides, the compound was classed as inactive in [2], in [3], in [8], in assay [10], in [12] and in assay [13]. Also, the compound was called inactive in assay [14], in [15] and in assay [16].
On to `CCC(O)C(C)(C)C` (stereo not drawn), for which the Potency result in assay [1], in [4], in assay [5], in assay [6], in assay [7] and in assay [9] was “inactive” throughout. Moreover, the Potency entry in [17] is “inactive”. Also, the compound was classed as inactive in [2], in assay [3], in assay [8], in assay [10], in [13] and in assay [14]. Besides, the call in assay [15] and in assay [16] was inactive.
`CCCCCCCCCCCCCC(=O)OC`: the Potency entry in [1], in assay [4], in [5], in assay [6], in assay [7] and in [9] was “inactive” throughout. In addition, the Potency result in assay [17] is “inactive”. In addition, the outcome in assay [2], in [3], in [8], in assay [10], in [13] and in assay [14] was inactive. The result in [15] and in assay [16] was inactive.
Consider `CC(=O)Nc1ncc([N+](=O)[O-])s1`, for which the Potency entry in [1], in assay [4], in assay [5], in [6], in assay [7] and in assay [9] was “inactive” in each case. The Potency result in assay [17] and in assay [18] was “inactive” in each case. Besides, the compound was called inactive in assay [2], in [3], in assay [8], in assay [10], in [12] and in assay [13]. Also, the call in [14], in assay [15] and in assay [16] was inactive.
